The source made the active and inactive calls. How the source made its calls: active means hit-call score of the fitted dose curve at least 0.9, where 1 is the maximum; inactive means score below 0.9.
What was measured:
[1] = ATG_CRE_CIS: Attagene CIS-FACTORIAL HepG2 Assay for human cAMP Responsive Element (CRE) binding protein 3 (AID 2282926); conditions: HepG2 CRE cis-reporter, Attagene multiplexed mRNA; actives raise or lower the signal
Method in brief: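 Capillary electrophoresis of 6-FAM-labelled, HpaI-digested PCR products quantified reporter transcripts. These came from HepG2 transiently transfected with cis-element reporters and exposed to test chemicals for 24 hours, with DMSO defining baseline activity.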

[2] = biological target: CCAAT/enhancer-binding protein beta (Homo sapiens) (UniProt P17676); experiment: ATG_C_EBP_CIS: Attagene CIS-FACTORIAL HepG2 Assay for human CCAAT/Enhancer Binding Protein (C/EBP) beta (AID 2282927); conditions: HepG2 Attagene cis-factorial transcription factor reporter; actives raise or lower the signal
CCAAT/enhancer-binding protein beta (Homo sapiens), sequence (P17676 whole entry, looked up): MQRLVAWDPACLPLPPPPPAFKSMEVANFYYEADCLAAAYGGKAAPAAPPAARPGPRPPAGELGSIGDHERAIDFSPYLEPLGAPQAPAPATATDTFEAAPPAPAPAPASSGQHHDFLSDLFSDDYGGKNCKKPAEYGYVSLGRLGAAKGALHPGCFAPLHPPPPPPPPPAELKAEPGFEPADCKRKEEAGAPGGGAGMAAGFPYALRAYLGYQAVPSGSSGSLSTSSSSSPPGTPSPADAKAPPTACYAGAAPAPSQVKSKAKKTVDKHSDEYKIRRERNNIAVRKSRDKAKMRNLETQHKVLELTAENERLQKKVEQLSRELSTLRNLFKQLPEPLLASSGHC
Method in brief: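 HepG2 transiently transfected with multiplexed reporter units under cis-regulatory promoters reporting endogenous C/EBPb activity. After 24 h exposure, reporter mRNA assayed by RT-PCR, fluorescent labelling, HpaI digestion and capillary electrophoresis; bidirectional fitting versus DMSO.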

[3] = ATG_CMV_CIS: Attagene CIS-FACTORIAL HepG2 Assay for human CMV (Internal Marker) (AID 2282928); conditions: HepG2 CMV promoter reporter, transcription factor profiling; actives raise or lower the signal;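 further: endpoint acts as a background internal control marker rather than a target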
Method in brief: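 Fluorescence intensity of RT-PCR-derived reporter fragments, resolved by capillary electrophoresis, gives the signal. HepG2 liver cells bearing transfected cis-element reporters were treated 24 h; activity in either direction was fit relative to DMSO-treated controls.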

[4] = ATG_DR4_LXR_CIS: Attagene CIS-FACTORIAL HepG2 Assay for human Liver X Receptor (LXR), DR4 submotif (AID 2282929); conditions: HepG2 Attagene DR4 cis-reporter, mRNA transcription; actives raise or lower the signal
Method in brief: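 Transiently transfected HepG2 liver cells; cis-regulated reporters; 24 h dosing. RT-PCR plus CE read-out of reporter mRNA. DMSO baseline, bidirectional curve fitting.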

[5] = biological target: Aryl hydrocarbon receptor (Homo sapiens) (UniProt P35869); experiment: ATG_Ahr_CIS: Attagene CIS-FACTORIAL HepG2 Assay for human Aryl Hydrocarbon Receptor (Ahr) (AID 2282930); conditions: HepG2 AhR cis-factorial reporter transcription; actives raise or lower the signal
Aryl hydrocarbon receptor (Homo sapiens), sequence (P35869 whole entry, looked up): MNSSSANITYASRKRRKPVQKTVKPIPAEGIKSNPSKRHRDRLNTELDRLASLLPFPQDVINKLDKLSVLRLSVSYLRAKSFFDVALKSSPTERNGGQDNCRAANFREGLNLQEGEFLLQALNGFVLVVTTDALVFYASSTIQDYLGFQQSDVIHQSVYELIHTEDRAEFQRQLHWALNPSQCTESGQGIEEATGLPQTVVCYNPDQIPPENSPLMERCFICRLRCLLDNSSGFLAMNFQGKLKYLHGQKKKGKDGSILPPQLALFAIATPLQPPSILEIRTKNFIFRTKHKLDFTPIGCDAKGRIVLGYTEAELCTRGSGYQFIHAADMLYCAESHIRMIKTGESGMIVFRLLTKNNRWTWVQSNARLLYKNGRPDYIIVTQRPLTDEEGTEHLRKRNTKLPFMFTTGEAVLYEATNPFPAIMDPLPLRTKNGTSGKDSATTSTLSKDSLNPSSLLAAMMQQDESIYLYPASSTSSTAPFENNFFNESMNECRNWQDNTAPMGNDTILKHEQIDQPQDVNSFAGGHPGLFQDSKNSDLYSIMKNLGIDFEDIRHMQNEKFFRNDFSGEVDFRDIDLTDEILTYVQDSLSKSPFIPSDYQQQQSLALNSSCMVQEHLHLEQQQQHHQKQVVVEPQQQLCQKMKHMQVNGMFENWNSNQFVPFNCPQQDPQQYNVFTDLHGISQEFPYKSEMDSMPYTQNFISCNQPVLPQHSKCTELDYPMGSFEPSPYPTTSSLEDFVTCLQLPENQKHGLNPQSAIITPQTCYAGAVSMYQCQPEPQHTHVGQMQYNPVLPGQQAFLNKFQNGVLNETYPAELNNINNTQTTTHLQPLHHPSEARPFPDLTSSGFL
Method in brief: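 HepG2 cells transiently transfected with cis-element-driven multiplexed reporter units; endogenous AhR activity read as reporter mRNA 24 h after dosing, via RT-PCR, 6-FAM labelling, HpaI digestion and capillary electrophoresis. Bidirectional fit relative to DMSO.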

[6] = ATG_AP_1_CIS: Attagene CIS-FACTORIAL HepG2 Assay for human Activator Protein 1 (AP-1) (AID 2282931); conditions: HepG2 Attagene cis-factorial AP-1 reporter mRNA; actives raise or lower the signal
Method in brief: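 We transfected HepG2 cells transiently with a set of cis-regulated reporter transcription units, dosed them for 24 h, and quantified reporter mRNA via RT-PCR and capillary electrophoresis, scoring gain or loss of signal relative to DMSO.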

[7] = ATG_AP_2_CIS: Attagene CIS-FACTORIAL HepG2 Assay for human Activator Protein 2 (AP-2) (AID 2282932); conditions: HepG2 AP-2 cis-reporter, Attagene transcription factor profiling; actives raise or lower the signal
Method in brief: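 Read-out: fluorescent reporter mRNA via RT-PCR and capillary electrophoresis, 24 h post-dose in transiently transfected HepG2. Endogenous factors drive cis-promoter reporters; gain or loss of signal fitted bidirectionally against DMSO.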

[8] = ATG_BRE_CIS: Attagene CIS-FACTORIAL HepG2 Assay for human Bone Morphogenetic Protein (BMP) Response Element (BRE) (AID 2282933); conditions: HepG2 BMP response element reporter, Attagene transcription factor profiling; actives raise or lower the signal
Method in brief: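 Endogenous transcription factor activity at a BMP response element was monitored in transfected HepG2 cells 24 h after dosing. Fluorescent RT-PCR products were resolved by capillary electrophoresis, and activity was fitted in both directions versus DMSO.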

[9] = biological target: Retinoic acid receptor alpha (Homo sapiens) (UniProt P10276); experiment: ATG_DR5_RAR_CIS: Attagene CIS-FACTORIAL HepG2 Assay for human Retinoic Acid Receptor Alpha (RARE), DR5 submotif (AID 2282934); conditions: HepG2 Attagene cis-factorial RARE DR5 reporter, mRNA; actives raise or lower the signal
Retinoic acid receptor alpha (Homo sapiens), sequence (P10276 whole entry, looked up): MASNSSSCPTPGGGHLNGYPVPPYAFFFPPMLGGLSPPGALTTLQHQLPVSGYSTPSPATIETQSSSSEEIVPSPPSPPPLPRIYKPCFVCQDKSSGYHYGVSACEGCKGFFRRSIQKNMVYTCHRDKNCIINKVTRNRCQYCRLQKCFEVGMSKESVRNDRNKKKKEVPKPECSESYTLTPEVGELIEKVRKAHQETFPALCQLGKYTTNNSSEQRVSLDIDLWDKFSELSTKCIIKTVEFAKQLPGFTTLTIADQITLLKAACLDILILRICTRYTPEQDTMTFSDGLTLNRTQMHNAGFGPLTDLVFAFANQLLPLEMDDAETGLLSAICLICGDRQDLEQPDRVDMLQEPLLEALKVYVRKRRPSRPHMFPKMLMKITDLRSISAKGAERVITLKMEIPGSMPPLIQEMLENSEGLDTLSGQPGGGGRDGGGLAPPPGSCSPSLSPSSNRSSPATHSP
Method in brief: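 HepG2 cells transiently transfected with multiplexed reporter units; DR5 cis-element drives reporter through endogenous transcription factors. After 24 h dosing, reporter mRNA quantified by RT-PCR, fluorescent labeling, HpaI digestion and capillary electrophoresis; bidirectional fitting versus DMSO.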

[10] = biological target: Transcription factor E2F1 (Homo sapiens) (UniProt Q01094); experiment: ATG_E2F_CIS: Attagene CIS-FACTORIAL HepG2 Assay for human E2F Transcription Factor 1 (AID 2282935); conditions: HepG2 Attagene cis-reporter, E2F reporter RNA transcripts; actives raise or lower the signal
Transcription factor E2F1 (Homo sapiens), sequence (Q01094 whole entry, looked up): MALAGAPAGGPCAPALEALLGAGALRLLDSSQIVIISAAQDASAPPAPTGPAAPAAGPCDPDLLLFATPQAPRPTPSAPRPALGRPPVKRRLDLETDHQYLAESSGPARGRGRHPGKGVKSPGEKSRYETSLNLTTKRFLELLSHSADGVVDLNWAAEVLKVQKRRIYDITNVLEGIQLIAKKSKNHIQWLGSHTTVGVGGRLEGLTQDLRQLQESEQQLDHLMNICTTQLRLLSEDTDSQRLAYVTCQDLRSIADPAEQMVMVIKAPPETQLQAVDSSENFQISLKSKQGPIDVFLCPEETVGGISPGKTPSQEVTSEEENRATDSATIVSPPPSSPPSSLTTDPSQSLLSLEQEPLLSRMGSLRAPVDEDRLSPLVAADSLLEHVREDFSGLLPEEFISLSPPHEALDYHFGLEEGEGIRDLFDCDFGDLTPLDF
Method in brief: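 Transient MRTU transfection of HepG2; 24 h compound exposure; RNA → oligo(dT) RT → PCR → FAM label → HpaI cut → CE fluorescence. Gain/loss of signal fit against DMSO.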

| SMILES | outcome [1] | outcome [2] | outcome [3] | outcome [4] | outcome [5] | outcome [6] | outcome [7] | outcome [8] | outcome [9] | outcome [10] | AC50 [5] | AC50 [6] | AC50 [2] | AC50 [4] | AC50 [3] | AC50 [8] |
| --- | --- | --- | --- | --- | --- | --- | --- | --- | --- | --- | --- | --- | --- | --- | --- | --- |
| COC(=O)c1ccc([N+](=O)[O-])cc1 | inactive | inactive | inactive | inactive | inactive | inactive | inactive | inactive | inactive | inactive | – | – | – | – | – | – |
| CCCC(=O)OC(C)(C)Cc1ccccc1 | inactive | inactive | inactive | inactive | – | inactive | inactive | inactive | inactive | inactive | 72.8 µM (active) | – | – | – | – | – |
| CC(O)C1CCCCC1 (stereo not given) | inactive | inactive | inactive | inactive | inactive | inactive | inactive | inactive | inactive | inactive | – | – | – | – | – | – |
| CC(C)(C)OC(=O)c1ccc(O)cc1 | inactive | inactive | inactive | inactive | inactive | – | inactive | inactive | inactive | inactive | – | 70.1 µM (active) | – | – | – | – |
| Cc1cc(CCC(=O)OCCOCCOCCOC(=O)CCc2cc(C)c(O)c(C(C)(C)C)c2)cc(C(C)(C)C)c1O | inactive | inactive | inactive | inactive | inactive | inactive | inactive | inactive | inactive | inactive | – | – | – | – | – | – |
| CN1CCOCC1 | inactive | inactive | inactive | inactive | inactive | inactive | inactive | inactive | inactive | inactive | – | – | – | – | – | – |
| N#Cc1cscn1 | inactive | inactive | inactive | inactive | – | inactive | inactive | inactive | inactive | inactive | 34.7 µM (active) | – | – | – | – | – |
| CC1=C(Br)C(=O)C(Br)=C/C1=C(/c1ccccc1S(=O)(=O)O)c1cc(Br)c(O)c(Br)c1C | inactive | inactive | inactive | inactive | – | inactive | inactive | inactive | inactive | inactive | 51.1 µM (active) | – | – | – | – | – |
| Cc1ccc2c(c1)C(=O)OC2=O | inactive | inactive | inactive | inactive | inactive | inactive | inactive | inactive | inactive | inactive | – | – | – | – | – | – |
| C=C(C#N)C(=O)OCC | inactive | – | inactive | – | inactive | inactive | inactive | inactive | inactive | inactive | – | – | 154 µM (active) | 158 µM (active) | – | – |
| CC(C)CCCCCCc1ccc(OCCOCCO)cc1 | inactive | inactive | inactive | inactive | inactive | inactive | inactive | inactive | inactive | inactive | – | – | – | – | – | – |
| CC1(C)CCC[C@]2(C)[C@H]3CCO[C@]3(C)CC[C@@H]12 | inactive | inactive | inactive | inactive | inactive | – | inactive | inactive | inactive | inactive | – | 151 µM (active) | – | – | – | – |
| CCC(Cl)C(Cl)C(Cl)CC(Cl)C(Cl)C(C)Cl (stereo not given) | inactive | inactive | – | – | inactive | – | inactive | – | inactive | inactive | – | 55.7 µM (active) | – | 9.99 µM (active) | 47.7 µM (active) | 116 µM (active) |
| COC(CC(C)CCCC(C)(C)O)OC (stereo not given) | inactive | inactive | inactive | inactive | inactive | inactive | inactive | inactive | inactive | inactive | – | – | – | – | – | – |
| [O-]n1ccccc1=S.[O-]n1ccccc1=S.[Zn+2] | inactive | inactive | inactive | inactive | inactive | inactive | inactive | inactive | inactive | inactive | – | – | – | – | – | – |
| Cc1cc(C)nc(NS(=O)(=O)c2ccc(N)cc2)n1 | inactive | inactive | inactive | inactive | inactive | inactive | inactive | inactive | inactive | inactive | – | – | – | – | – | – |
| O=C1OC(=O)c2c(Cl)c(Cl)c(Cl)c(Cl)c21 | inactive | inactive | inactive | inactive | – | inactive | inactive | inactive | inactive | inactive | 36.2 µM (active) | – | – | – | – | – |
| CC1(C)C2=CCCC(C)(C)[C@]23CC[C@H]1C3 | inactive | inactive | – | – | inactive | – | inactive | inactive | inactive | inactive | – | 100 µM (active) | – | 100 µM (active) | 112 µM (active) | – |
| COC(=O)c1ccc(OC)cc1 | inactive | inactive | inactive | inactive | inactive | inactive | inactive | inactive | inactive | inactive | – | – | – | – | – | – |
| COc1cc(Cl)c(OC)cc1N | inactive | inactive | inactive | inactive | – | inactive | inactive | inactive | inactive | inactive | 51.2 µM (active) | – | – | – | – | – |
| Cc1ccc(N)c(S(=O)(=O)O)c1 | inactive | inactive | inactive | inactive | inactive | inactive | inactive | inactive | inactive | inactive | – | – | – | – | – | – |
| NC1CCCCC1N (stereo not given) | inactive | inactive | inactive | inactive | inactive | inactive | inactive | inactive | inactive | inactive | – | – | – | – | – | – |
| CCCC(=O)c1ccccc1 | inactive | inactive | inactive | inactive | inactive | inactive | inactive | inactive | inactive | inactive | – | – | – | – | – | – |
| CN(c1nccc(=O)[nH]1)C1CCN(c2nc3ccccc3n2Cc2ccc(F)cc2)CC1 | inactive | inactive | inactive | inactive | inactive | inactive | inactive | inactive | inactive | inactive | – | – | – | – | – | – |
